# Shown are actives, neighbours in structure and some others; about 21% of the full set was active somewhere.
# VP16 counter: VP16 counterscreen qHTS for inhibitors of ROR gamma transcriptional activity | actives 3.5% (n = 310,000) | Potency, µM (series often up to 53.6 µM), without a hit: at the highest dose activity, negative = inhibition, hits mostly inhibitors | Drosophila S2 Gal4-VP16 UAS-luciferase, luminescence, 20 h | AID 2546, 2010;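 also: Gal4-VP16 expression switched on by copper sulfate through the metallothionein promoter; potency is read from the fitted curve at half-maximal effect; nearly all actives have a fitted effect of over 50% in size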
# ELG1 DNA repair: qHTS screen for small molecules that inhibit ELG1-dependent DNA repair in human embryonic kidney (HEK293T) cells expressing luciferase-tagged ELG1. Potency, µM (titrated, usually from 46.1 µM), inactives show at the top dose activity change, negative = inhibition, most hits filed as inhibitors. actives 2.3% (n = 330,000). HEK293T ELG1-luciferase reporter, luminescence, 16 h; DNA damage induced by 5-fluorouridine; also: potency is read from the fitted curve at half-maximal effect; nearly all actives have a fitted effect of over 55% in size
#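 HEK293T cells expressing luciferase-tagged ELG1 (2,000/well) received 5-Fluorouridine plus compound or DMSO for 16 hr at 37 °C. Luciferase was read by ONE-Glo luminescence after 30 min at room temperature.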
# IL1B secr inh: qHTS for Inhibitors of Inflammasome Signaling: IL-1-beta AlphaLISA Primary Screen; THP-1 LPS/ATP IL-1B secretion, AlphaLISA, 16 h; hits give low values; activity change, % at 57.5 µM; actives 4.7% (n = 360,000); AID 743279, 2014; in the data active = activity change below about -50%; inconclusive = mostly about -30% to -49%
#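 Secreted IL-1B measured by AlphaLISA bead assay after 16 h compound exposure of THP-1 cells; compounds (final up to 57.5 uM) added 1 h before LPS (250 ng/mL) and ATP (1.25 mM) stimulation; lower signal means less secretion.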
# TDP1 cell noCPT: qHTS for Inhibitors of human tyrosyl-DNA phosphodiesterase 1 (TDP1): qHTS in cells in absence of CPT; DT40 Tdp1-/- hTDP1 cells, no CPT, ATP luminescence, 48 h; Potency, µM (titrated, usually from 46.2 µM), for the others: at the highest dose activity change, negative = growth inhibition, usual class: inhibitors; actives 15% (n = 420,000); AID 686978, 2013; also: potency is read from the fitted curve at half-maximal effect; nearly all actives have a fitted effect of over 55% in size
#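 Seeded 400 DT40-hTDP1 cells/well (vehicle DMSO, no 20 nM CPT); pinned compounds; ≥48 hr at 37 °C; CellTiter-Glo luminescence as viability measure.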
# DT40 TDP1 CPT: qHTS for Inhibitors of human tyrosyl-DNA phosphodiesterase 1 (TDP1): qHTS in cells in presence of CPT; Potency, µM (top dose mostly 46.2 µM), inactives show at the top dose activity change, negative = growth inhibition, actives largely listed as inhibitors; chicken DT40 Tdp1-/-;hTDP1 cells + 20 nM CPT, ATP luminescence, 48 h; actives 12% (n = 420,000); also: potency is read from the fitted curve at half-maximal effect; nearly all actives have a fitted effect of over 55% in size
#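 Cell growth measured by CellTiter-Glo luminescence after a minimum 48 h, 37 C compound exposure with 20 nM CPT in Tdp1-knockout DT40 cells stably expressing hTDP1, seeded 400/well; qHTS titration format.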
# RORgamma inh: qHTS for inhibitors of ROR gamma transcriptional activity; Drosophila S2 Gal4-RORgamma UAS-luciferase reporter, 20 h; Nuclear receptor ROR-gamma (Mus musculus), P51450; actives 5.4% (n = 310,000); Potency, µM (series often up to 53.6 µM), for inactives: top-dose activity change, negative = inhibition, hits mostly inhibitors; also: potency is read from the fitted curve at half-maximal effect; nearly all actives have a fitted effect of over 60% in size
# Target sequence (P51450 whole entry, looked up, the tested form may be a part): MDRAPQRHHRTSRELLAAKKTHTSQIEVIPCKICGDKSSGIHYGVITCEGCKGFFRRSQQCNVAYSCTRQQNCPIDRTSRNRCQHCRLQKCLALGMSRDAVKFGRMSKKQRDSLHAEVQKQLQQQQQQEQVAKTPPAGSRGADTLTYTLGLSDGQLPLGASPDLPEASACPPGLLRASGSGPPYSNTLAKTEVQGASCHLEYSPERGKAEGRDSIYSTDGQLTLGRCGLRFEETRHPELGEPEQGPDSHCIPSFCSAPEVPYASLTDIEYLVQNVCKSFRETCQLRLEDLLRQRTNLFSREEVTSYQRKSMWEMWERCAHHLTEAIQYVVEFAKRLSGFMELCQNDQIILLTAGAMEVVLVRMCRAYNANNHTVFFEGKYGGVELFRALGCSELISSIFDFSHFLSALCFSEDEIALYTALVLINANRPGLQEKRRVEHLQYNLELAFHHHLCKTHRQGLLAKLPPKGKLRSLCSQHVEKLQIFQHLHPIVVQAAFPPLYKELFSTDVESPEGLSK
#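 Drosophila S2 cells stably expressing Gal4-DBD/mouse RORγ fusion under metallothionein promoter plus UAS-luciferase; compound 1 h, then 700 uM CuSO4 induction for 20 h at ambient temperature; inhibition read as reduced luminescence.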
# An asterisk follows results filed as active; ? = inconclusive; · = not tested or not shown; [ ] = dose if it differs, or a comment. Unless noted, calls follow the shape of the dose curve; as a rule, active = well fitted curve in the direction sought with a large enough effect; inconclusive = small, poorly fitted or top-dose-only effect, or another doubt; inactive = no such curve, though single readings can be large; an effect the other way counts as inactive or inconclusive. % is scaled to controls: 0 for no effect and ±100 for the full control effect.
SMILES,VP16 counter,ELG1 DNA repair,IL1B secr inh,TDP1 cell noCPT,DT40 TDP1 CPT,RORgamma inh
CC(=O)C1=C(c2ccccc2)NC(=S)NC1c1cc(Cl)c(OC(C)C)c(Cl)c1 (stereo unspecified),5.01µM*,?,?,?,?,7.08µM*
CCCC[C@H](NC(C)=O)C(=O)N[C@@H](CCC(=O)O)C(=O)N[C@@H](Cc1cnc[nH]1)C(=O)N[C@H](Cc1ccccc1)C(=O)N[C@@H](CCCN=C(N)N)C(=O)N[C@H](Cc1c[nH]c2ccccc12)C(=O)NCC(N)=O,-4.1%,·,·,·,·,9.5%
CSc1ccccc1NC(=O)C(C)N(C)CC(=O)N1CCN(Cc2ccccc2)CC1 (stereo unspecified),·,·,2.3,20.6µM*,?,·
CC1CCCCN1Cc1c(O)ccc2c(=O)c(-c3ccc(Cl)cc3)coc12 (stereo unspecified),6.5%,0.7%,?,18.4µM*,7.31µM*,27.4%
CCCc1ccc(-c2cc(C(=O)N3CCN(c4ccccn4)CC3)c3ccccc3n2)cc1,14.1µM*,?,-1.3,18.4µM*,?,11.2µM*
COc1ccccc1Cn1c(=S)[nH]c2cc(C(=O)N3CCN(c4ccccc4OC)CC3)ccc2c1=O,-10.3%,14.7%,0.0,0.4%,?,?
O=[N+]([O-])c1cc(/C=N/n2c(-c3ccncc3)n[nH]c2=S)ccc1Cl,-12.9%,12.1%,-6.9,-22.0%,-8.9%,-15.5%
Cc1ccc(NC(=O)N2CC3CCCN3c3ccccc32)cc1Cl (stereo unspecified),·,·,·,16.4µM*,?,·
C[C@@H]1CN([C@@H](C)CO)C(=O)CCCn2nncc2CO[C@@H]1CN(C)S(=O)(=O)c1ccc(F)cc1,·,·,12.3,21.9%,0.5%,·
CC(C)N(Cc1c(O)ccc2c(=O)c(-c3ccc(Cl)cc3)coc12)C(C)C,-4.6%,-47.6%,-4.1,8.2µM*,2.06µM*,9.2%
CC(=O)c1c(C)[nH]c(C(=O)CSc2nnc(-c3ccccc3)o2)c1C,-6.2%,?,5.5,14.6µM*,16.4µM*,?
Cc1ccc(C)c(S(=O)(=O)N2CCN(C(=O)CCc3nc4ccccc4c(=O)[nH]3)CC2)c1,·,-17.6%,18.6,20.6µM*,20.6µM*,·
Cc1ccc(C(=O)NNC(=O)c2ccccc2O)cc1S(=O)(=O)N1CCCCC1,·,-2.6%,38.4,?,16.4µM*,·
O=c1cc(CN2CCN(C/C=C/c3ccccc3)CC2)c2cc(O)c(-c3ccccc3)cc2o1,-24.4%,9.1%,?,18.4µM*,18.4µM*,8.1%
CC(=O)Nc1ccc(NC(=O)CSc2nnc(-c3cccs3)n2N)cc1,·,19.4%,2.3,0.2%,-20.3%,·
CCOC(=O)C1=C(N)N2C(=O)C(C)SC2=C(C(=O)OCC)C1c1ccccc1 (stereo unspecified),12.6µM*,3.6%,-9.6,-5.7%,-20.9%,?
C=Cn1cc[n+](CC(=O)c2ccc(OC)cc2)c1,-14.5%,0.0%,28.2,20.6µM*,?,16.9%
CCCNC(=O)c1cc2c3ccccc3n(C)c2s1,7.4%,?,2.6,-22.1%,-3.7%,-6.1%
CCCC[C@@H]1CNC(=S)N1CCC12CC3CC(CC(C3)C1)C2,3.16µM*,1.4%,4.7,18.4µM*,?,0.562µM*
COc1ccc2c(c1)cc1c(=O)n(CC(=O)NCc3ccco3)nc(C)n12,·,·,·,-4.9%,-2.3%,·
CCOc1cccc(-c2c(C(=O)N/N=C/c3sccc3C)nnn2-c2nonc2N)c1,4.47µM*,?,?,?,-29.6%,5.62µM*
Cc1cc(C)c2[nH]c(=O)c(CN(CC3CCCO3)C(=O)C3CCCO3)cc2c1 (stereo unspecified),-6.7%,?,-3.5,-7.5%,-13.9%,2.2%
Cc1ccc(CNC(=O)C(=O)NCC(c2ccc3c(c2)OCO3)N2CCOCC2)cc1 (stereo unspecified),·,·,·,-25.5%,2.1%,·
N/C(=N\S(=O)(=O)c1cccs1)c1ccccc1,5.2%,-1.1%,-14.7,-15.6%,-6.0%,15.2%
COc1cc(CNc2nc3c(C)cc(C)cc3s2)ccc1O,-2.4%,-17.9%,-17.3,20.6µM*,?,-3.3%
SMILES,VP16 counter,ELG1 DNA repair,IL1B secr inh,TDP1 cell noCPT,DT40 TDP1 CPT,RORgamma inh
CCc1ccc(NC(=O)C/C(C)=N/NC(=O)COc2ccccc2C)cc1,16.3%,17.1%,10.8,-25.8%,-27.6%,-31.6%
CCOc1ccc(CCNC(=O)CCSCc2cccc(Cl)c2)cc1OCC,·,·,·,20.6µM*,?,·
CCC(=O)N1CCN(CCN=CC2=C(O)CC(C)(C)CC2=O)CC1,·,0.5%,3.6,7.7%,5.3%,12.7%[0.365 µM]
Cc1cccc(CN2CCC(C(=O)Nc3ccc(Oc4cccnc4)cc3)CC2)c1,-8.9%,?,-6.4,?,?,-1.5%
CCC(c1nnnn1Cc1ccco1)N(Cc1ccccc1OC)Cc1cc2cc(C)ccc2[nH]c1=O (stereo unspecified),-26.6%,?,-12.2,23.1µM*,?,0.9%
CNC(=O)/C=C1\NC(C)(C)Cc2c1ccc1ccccc21,5.4%,-21.4%,-67.2*,20.6µM*,20.6µM*,-16.0%
CCn1cc(CN2CCCC(CNS(=O)(=O)c3cccc4cccnc34)C2)cn1 (stereo unspecified),-2.6%,-17.5%,4.0,-4.3%,-5.6%,-18.1%
Cc1cccc(C)c1NC(=O)C(C1CC1)n1c(=O)c(-c2cc3ccccc3[nH]2)nc2ccccc21 (stereo unspecified),·,·,-6.9,?,?,·
CCOc1cc(OCC)nc(S(C)(=O)=O)n1,-3.2%,-0.7%,0.0,14.6µM*,20.6µM*,-37.8%
CC1CN(C(=O)COC(=O)/C=C/c2ccccc2)CC(C)O1 (stereo unspecified),·,·,-4.8,?,-12.2%,·
COc1ccc(NC(=O)c2nnn(CC(=O)Nc3cc(C)cc(C)c3)c2N)c(OC)c1,·,·,·,-20.4%,-15.5%,·
Cc1ccccc1C(=O)c1c[nH]c(C(=O)N2CCN(c3ccccc3F)CC2)c1,-14.7%,23.1µM*,-66.2*,14.6µM*,18.4µM*,34.9%
O=C(c1cc2c(c(-c3cccc(-c4ccncc4)c3)n1)[C@@H](CCO)N(C(=O)c1ccc3c(c1)OCO3)C2)N1CCOCC1,·,·,-4.6,-19.0%,-23.5%,·
CC(NS(=O)(=O)c1ccc(OCC(=O)N2CCOCC2)c(Cl)c1)c1ccccc1 (stereo unspecified),-11.5%,14.6µM*,-4.6,?,1.0%,1.3%
O=C(/C=C/[C@H]1O[C@@H](n2ccc(=O)[nH]c2=O)[C@H](O)[C@@H]1O)NCc1ccccc1,·,·,28.3,27.1%,-1.2%,·
COCCCNC(=O)C1CCC(Cn2c(=O)c3sccc3n(C)c2=O)CC1 (stereo unspecified),·,·,·,-14.3%,-24.5%,·
